Measurements published in PubChem BioAssay AID1159580 (chemical genetic matrix, 2015).
“And” between values parts separate entries of the source, which are not always exact repeats. Equal values may be shown once. Screen size: about 5,500 compounds; about 2,000 (36%) were called active. About 18% were inconclusive and are not listed. Rule as the data show it: active = normalized growth mostly below about 0.91 (no sharp cut-off); inconclusive = no clear call, values can overlap the other calls; inactive = mostly above about 0.92. The list shows a part of the results.

Assay: chemical genetic growth profiling, strain panel (AID 1159580);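 also: tested at 20 µM; growth read once vehicle control cultures reached saturation at 30 °C; 1 = growth at the plate median or of vehicle wells; lower values mean less growth of the strain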
Settings: S. cerevisiae deletion strains, growth OD

Measured: normalized growth

COc1cc([C@@H]2c3cc4c(cc3[C@H](OC(C)=O)[C@H]3COC(=O)[C@@H]23)OCO4)cc(OC)c1OC
inactive: locus YAL021C, strain ccr4, stronger effect = lower value 1.01 | locus YAL026C, strain drs2, stronger effect = lower value 0.991 | locus YAL030W, strain snc1, stronger effect = lower value 1.01 | locus YBL061C, strain skt5, stronger effect = lower value 1.01 | locus YBR009C, strain hhf1, stronger effect = lower value 0.996 | locus YBR021W, strain FUR4, stronger effect = lower value 1.01 | locus YBR023C, strain chs3, stronger effect = lower value 1.01 | locus YBR171W, strain sec66, stronger effect = lower value 1 | locus YBR229C, strain ROT2, stronger effect = lower value 1.01 | locus YBR231C, strain swc5, stronger effect = lower value 1.01 | locus YBR279W, strain paf1, stronger effect = lower value 1 | locus YCL011C, strain gbp2, stronger effect = lower value 1 | locus YCL016C, strain dcc1, stronger effect = lower value 1 | locus YCL029C, strain bik1, stronger effect = lower value 1.01 | locus YCL069W, strain vba3, stronger effect = lower value 1 | locus YCR088W, strain abp1, stronger effect = lower value 0.982 | locus YDL005C, strain med2, stronger effect = lower value 1 | locus YDL035C, strain GPR1, stronger effect = lower value 1.02 | locus YDL040C, strain nat1, stronger effect = lower value 1 | locus YDL074C, strain BRE1, stronger effect = lower value 1.02 | locus YDL101C, strain DUN1, stronger effect = lower value 1.01 | locus YDL185W, strain tfp1, stronger effect = lower value 1.03 | locus YDL192W, strain arf1, stronger effect = lower value 1.04 | locus YDR001C, strain nth1, stronger effect = lower value 0.99 | locus YDR069C, strain doa4, stronger effect = lower value 1.01 | locus YDR101C, strain arx1, stronger effect = lower value 1.01 | locus YDR137W, strain rgp1, stronger effect = lower value 1.03 | locus YDR150W, strain NUM1, stronger effect = lower value 1.01 | locus YDR159W, strain sac3, stronger effect = lower value 1.01 | locus YDR162C, strain NBP2, stronger effect = lower value 1.01 | locus YDR195W, strain ref2 0.972 | locus YDR297W, strain sur2, stronger effect = lower value 1.01 | locus YDR318W, strain mcm21, stronger effect = lower value 1.02 | locus YDR334W, strain swr1, stronger effect = lower value 0.969 | locus YDR335W, strain msn5, stronger effect = lower value 1.01 | locus YDR388W, stronger effect = lower value 1.02 | locus YDR392W, strain spt3, stronger effect = lower value 0.998 | locus YDR502C, strain sam2, stronger effect = lower value 1.01 | locus YEL003W, strain gim4, stronger effect = lower value 0.998 | locus YEL037C, strain rad23, stronger effect = lower value 0.985 | locus YEL061C, strain CIN8 (second series), stronger effect = lower value 0.98 | locus YEL061C, strain CIN8, stronger effect = lower value 1.01 | locus YER015W, strain faa2, stronger effect = lower value 1.01 | locus YER016W, strain bim1, stronger effect = lower value 1.01 | locus YER110C, stronger effect = lower value 1.02 | locus YER111C, strain swi4, stronger effect = lower value 1.01 | locus YER155C, strain BEM2 (second series), stronger effect = lower value 1.01 | locus YER155C, strain BEM2, stronger effect = lower value 0.998 | locus YER167W, strain BCK2, stronger effect = lower value 1.02 | locus YFR010W, strain ubp6, stronger effect = lower value 0.98 | locus YGL078C, strain dbp3, stronger effect = lower value 1.03 | locus YGL086W, strain mad1, stronger effect = lower value 1.01 | locus YGL167C, strain pmr1, stronger effect = lower value 1 | locus YGL173C, strain kem1, stronger effect = lower value 1.01 | locus YGL227W, strain vid30, stronger effect = lower value 0.994 | locus YGL240W, strain doc1, stronger effect = lower value 1.01 | locus YGL248W, strain PDE1, stronger effect = lower value 1.01 | locus YGL253W, strain hxk2, stronger effect = lower value 1 | locus YGR078C, strain PAC10, stronger effect = lower value 1.02 | locus YGR135W, strain pre9, stronger effect = lower value 1.03 | locus YGR252W, strain gcn5, stronger effect = lower value 1.01 | locus YHR013C, strain ard1, stronger effect = lower value 1.01 | locus YHR027C, strain rpn1, stronger effect = lower value 0.993 | locus YHR030C, strain SLT2, stronger effect = lower value 1.01 and 0.979 | locus YHR079C, strain IRE1 (second series), stronger effect = lower value 1.03 | locus YHR079C, strain IRE1, stronger effect = lower value 0.985 | locus YHR094C, strain hxt1, stronger effect = lower value 1.03 | locus YHR129C, strain ARP1, stronger effect = lower value 1.01 | locus YHR142W, strain chs7, stronger effect = lower value 0.995 | locus YHR200W, strain rpn10, stronger effect = lower value 1.04 | locus YIL066C, strain RNR3, stronger effect = lower value 1.02 | locus YIL073C, strain SPO22, stronger effect = lower value 1.07 | locus YIL125W, strain kgd1, stronger effect = lower value 1.01 | locus YIR030C, strain dcg1, stronger effect = lower value 1.01 | locus YJL092W, strain hpr5, stronger effect = lower value 0.986 | locus YJL095W, strain BCK1 (second series), stronger effect = lower value 0.999 | locus YJL095W, strain BCK1, stronger effect = lower value 1.01 and 1.04 | locus YJL115W, strain asf1, stronger effect = lower value 0.993 | locus YJL129C, strain trk1, stronger effect = lower value 1.01 | locus YJL134W, strain LCB3, stronger effect = lower value 1.01 | locus YJL154C, strain vps35, stronger effect = lower value 0.978 | locus YJL164C, strain tpk1, stronger effect = lower value 1.01 | locus YJL166W, strain qcr8, stronger effect = lower value 1.02 | locus YJL168C, strain set2, stronger effect = lower value 1.02 | locus YJL187C, strain SWE1 (second series), stronger effect = lower value 1.02 | locus YJR043C, strain POL32, stronger effect = lower value 1.01 | locus YJR066W, strain TOR1, stronger effect = lower value 0.931 | locus YKL009W, strain mrt4, stronger effect = lower value 0.999 | locus YKL068W, stronger effect = lower value 1.01 | locus YKL085W, strain MDH1 (second series), stronger effect = lower value 1 | locus YKL085W, strain MDH1, stronger effect = lower value 1 | locus YKL160W, strain elf1, stronger effect = lower value 1.01 | locus YKL190W, strain CNB1, stronger effect = lower value 1.01 | locus YKR001C, strain vps1, stronger effect = lower value 1.03 | locus YKR026C, strain gcn3, stronger effect = lower value 0.997 | locus YKR091W, strain srl3, stronger effect = lower value 1 | locus YLL001W, strain dnm1, stronger effect = lower value 0.991 | locus YLL026W, stronger effect = lower value 1.01 | locus YLL041C, strain sdh2, stronger effect = lower value 0.997 | locus YLR027C, strain aat2, stronger effect = lower value 1 | locus YLR039C, strain RIC1, stronger effect = lower value 1.01 | locus YLR058C, strain SHM2, stronger effect = lower value 1.01 | locus YLR102C, strain apc9, stronger effect = lower value 1.03 | locus YLR113W, strain HOG1, stronger effect = lower value 1.08 | locus YLR221C, strain rsa3, stronger effect = lower value 1.01 | locus YLR258W, strain gsy2, stronger effect = lower value 1.01 | locus YLR262C, strain YPT6 (second series), stronger effect = lower value 0.956 | locus YLR262C, strain YPT6, stronger effect = lower value 1.07 | locus YLR268W, strain sec22, stronger effect = lower value 1.01 | locus YLR320W, strain mms22, stronger effect = lower value 1.01 | locus YLR330W, strain CHS5, stronger effect = lower value 1.01 | locus YLR342W, strain FKS1 (second series), stronger effect = lower value 1.02 | locus YLR342W, strain FKS1, stronger effect = lower value 1 | locus YLR357W, strain rsc2, stronger effect = lower value 0.973 | locus YLR370C, strain arc18, stronger effect = lower value 1.02 | locus YLR371W, strain rom2, stronger effect = lower value 1.02 | locus YLR384C, strain iki3, stronger effect = lower value 0.994 | locus YLR418C, strain cdc73, stronger effect = lower value 1.03 | locus YML016C, strain PPZ1, stronger effect = lower value 1.01 | locus YML032C, strain rad52, stronger effect = lower value 1.02 | locus YML120C, strain ndi1, stronger effect = lower value 1.01 | locus YML124C, strain tub3, stronger effect = lower value 1.02 | locus YMR058W, strain fet3, stronger effect = lower value 1 | locus YMR078C, strain ctf18, stronger effect = lower value 1.05 | locus YMR125W, strain sto1, stronger effect = lower value 0.986 | locus YMR129W, stronger effect = lower value 1 | locus YMR205C, strain PFK2, stronger effect = lower value 0.995 | locus YMR223W, strain ubp8, stronger effect = lower value 1.03 | locus YMR231W, strain pep5, stronger effect = lower value 1 | locus YMR263W, strain SAP30, stronger effect = lower value 1.01 | locus YMR307W, strain GAS1, stronger effect = lower value 1.04 | locus YNL067W, strain RPL9B, stronger effect = lower value 1.02 | locus YNL071W, strain lat1, stronger effect = lower value 0.991 | locus YNL183C, strain NPR1, stronger effect = lower value 0.972 | locus YNL209W, strain ssb2, stronger effect = lower value 0.989 | locus YNL233W, strain BNI4, stronger effect = lower value 1.01 | locus YNL248C, strain rpa49, stronger effect = lower value 0.961 | locus YNL250W, strain rad50, stronger effect = lower value 1.03 | locus YNL271C, strain bni1, stronger effect = lower value 1.02 | locus YNL298W, strain CLA4, stronger effect = lower value 1.02 | locus YNL307C, strain MCK1, stronger effect = lower value 1.02 | locus YNL322C, strain KRE1 (second series), stronger effect = lower value 1 | locus YNL322C, strain KRE1, stronger effect = lower value 1.01 | locus YNR049C, strain mso1, stronger effect = lower value 0.993 | locus YNR052C, strain pop2, stronger effect = lower value 1.03 | locus YOL006C, strain TOP1, stronger effect = lower value 1.07 | locus YOL012C, strain htz1 0.847 | locus YOL147C, strain pex11, stronger effect = lower value 1.01 | locus YOR001W, strain rrp6, stronger effect = lower value 0.987 | locus YOR061W, strain CKA2, stronger effect = lower value 1.01 | locus YOR069W, strain VPS5, stronger effect = lower value 1.01 | locus YOR070C, strain gyp1, stronger effect = lower value 1.01 | locus YOR080W, strain dia2, stronger effect = lower value 1 | locus YOR083W, strain WHI5, stronger effect = lower value 1.01 | locus YOR106W, strain vam3, stronger effect = lower value 1 | locus YOR136W, strain idh2, stronger effect = lower value 1.02 | locus YOR144C, strain elg1, stronger effect = lower value 1.01 | locus YOR184W, strain ser1, stronger effect = lower value 1.03 | locus YOR231W, strain MKK1, stronger effect = lower value 0.986 | locus YOR265W, strain rbl2, stronger effect = lower value 1 | locus YOR270C, strain vph1, stronger effect = lower value 0.847 | locus YOR290C, strain snf2, stronger effect = lower value 1.01 | locus YOR316C, strain cot1, stronger effect = lower value 1.01 | locus YPL051W, strain arl3, stronger effect = lower value 1.03 | locus YPL078C, strain atp4, stronger effect = lower value 0.978 | locus YPL106C, strain sse1, stronger effect = lower value 1.01 | locus YPL240C, strain hsp82, stronger effect = lower value 0.993 | locus YPL241C, strain CIN2, stronger effect = lower value 1.02 | locus YPL256C, strain CLN2, stronger effect = lower value 1 | locus YPR119W, strain clb2, stronger effect = lower value 1.04 | locus YPR141C, strain kar3, stronger effect = lower value 1.03 | locus YPR163C, strain tif3, stronger effect = lower value 1.03 | locus YPR167C, strain met16, stronger effect = lower value 1.01 | strain wtn01, stronger effect = lower value 1.03
